Data as given in paper PMC4336329 (PLoS ONE, 2015).
Among all 310,000 compounds or so, about 14,000 (4.5%) showed an effect of 50% or more. The effect is printed as a negative number. This excerpt belongs to a sample that is enriched for strong results.

Molecular target: human ether-à-go-go-related gene (hERG) potassium channel (human, UniProt Q12809)
Assay: primary screen, population patch clamp on CHO cells stably expressing hERG; higher = less effect of the substance
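Further: peak tail current of the secondary pulse compared with the same well before compound.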

Chain of human ether-à-go-go-related gene (hERG) potassium channel (Q12809 whole entry, looked up): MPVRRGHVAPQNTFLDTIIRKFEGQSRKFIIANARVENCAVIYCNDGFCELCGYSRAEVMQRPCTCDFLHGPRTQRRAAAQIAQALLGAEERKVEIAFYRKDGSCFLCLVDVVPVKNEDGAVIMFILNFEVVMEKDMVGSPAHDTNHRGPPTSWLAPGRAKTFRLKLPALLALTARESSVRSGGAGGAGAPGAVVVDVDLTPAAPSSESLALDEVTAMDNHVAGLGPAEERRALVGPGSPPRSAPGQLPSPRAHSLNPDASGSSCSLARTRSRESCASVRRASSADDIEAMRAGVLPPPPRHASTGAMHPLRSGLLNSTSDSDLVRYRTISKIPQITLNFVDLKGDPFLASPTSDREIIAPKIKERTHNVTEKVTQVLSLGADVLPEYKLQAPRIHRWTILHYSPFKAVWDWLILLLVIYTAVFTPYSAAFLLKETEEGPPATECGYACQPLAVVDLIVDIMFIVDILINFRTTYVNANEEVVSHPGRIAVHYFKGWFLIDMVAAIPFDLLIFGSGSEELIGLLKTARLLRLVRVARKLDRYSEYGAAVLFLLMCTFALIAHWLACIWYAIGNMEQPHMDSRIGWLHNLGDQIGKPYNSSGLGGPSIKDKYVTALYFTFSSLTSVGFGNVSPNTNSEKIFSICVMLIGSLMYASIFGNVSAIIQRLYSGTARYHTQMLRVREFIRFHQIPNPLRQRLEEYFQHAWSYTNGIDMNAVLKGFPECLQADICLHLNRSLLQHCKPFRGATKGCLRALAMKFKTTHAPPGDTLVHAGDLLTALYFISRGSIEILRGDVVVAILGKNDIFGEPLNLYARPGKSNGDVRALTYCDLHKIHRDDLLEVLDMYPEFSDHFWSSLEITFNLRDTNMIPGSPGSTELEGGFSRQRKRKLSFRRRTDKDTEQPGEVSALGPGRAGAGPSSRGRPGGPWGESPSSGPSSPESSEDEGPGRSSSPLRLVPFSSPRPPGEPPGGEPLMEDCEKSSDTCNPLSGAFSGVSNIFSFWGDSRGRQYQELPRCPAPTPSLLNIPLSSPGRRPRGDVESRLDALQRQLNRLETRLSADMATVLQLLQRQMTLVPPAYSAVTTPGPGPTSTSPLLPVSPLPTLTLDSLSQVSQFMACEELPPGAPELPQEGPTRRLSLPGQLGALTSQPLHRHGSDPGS

SMILES	hERG current change (%, negative = inhibition) at 10uM [%]
CCNCc1cc(Cl)c(OCc2ccccc2)c(OCC)c1.Cl	-8.51
O=C(C1CCCN(S(=O)(=O)c2cc(Cl)ccc2Cl)C1)N1CCCC1 (stereo not drawn)	-19.5
COc1ccc(CNC(=O)COC(=O)CC(NC(N)=O)c2ccc(Cl)cc2)cc1OC (stereo not drawn)	1.27
CN(C)c1cc(NC(=O)CN2CCCC2)c2ccccc2n1.O=C(O)C(=O)O	-10.3
CC(C)Oc1ccc(CNC2CCOC(C)(C)C2)cc1 (stereo not drawn)	18
CCCCc1cc2ccccc2c(OCCN(C)C)n1.Cl	-61.9
COc1cc(CC(=O)N2CCC(n3nccc3NC(=O)C3CC3)CC2)cc(OC)c1OC	12.8
O=C(Nc1ccc(S(=O)(=O)Nc2nccs2)cc1)C1CC(=O)N(c2ccc(Cl)cc2)C1 (stereo not drawn)	0.55
Cc1oncc1C(=O)NC(C)C	-3.53
CCOC(=O)COc1coc(CN2CCN(c3ccc(F)cc3)CC2)cc1=O	-19.4
CCOc1ccc(NC(=O)c2ccc(NC(=O)c3ccc(CN4CCOCC4)cc3)cc2)cc1	9.33
O=C(COc1ccccc1)Nc1cccc(-c2nc3ccccc3[nH]2)c1	-67
C=C(C)C(=O)N1CC2(CC(c3cccc(NC(=O)COc4ccc(Cl)cc4)c3)=NO2)C[C@@H]1C(N)=O (stereo partly drawn)	-15.3
CCOC(=O)C1(Cc2ccccc2)CCN(Cc2cc(OC)c3c(c2)OCO3)CC1	-60.7
O=C(NCc1ccco1)c1cc(-c2cccnc2)nc2ccc(Cl)cc12	-36.3
Cc1oc(-c2ccc(-c3ccccc3)cc2)nc1CN(C)C1CCOC1 (stereo not drawn)	-55.8
COc1ccc(NC(=O)CCc2nnc3ccc(N4CCC(C)CC4)nn23)cc1	-22.9

SMILES	hERG current change (%, negative = inhibition) at 10uM [%]
Cc1ccc(C2=NN(C(=O)c3cccs3)C(c3ccccc3O)C2)cc1 (stereo not drawn)	34
COc1cc(OC)cc(C(=O)Nc2ncn[nH]2)c1	7.31
CN(/N=C/c1c[nH]c2ccccc12)c1cnn(-c2ccc(F)c(Cl)c2)c(=O)c1Cl	-5.66
Cc1ccccc1Oc1cc(-n2ncc(Cl)c(Cl)c2=O)ncn1	6.67
CN(C)CCCNc1ncnc2c1cnn2-c1ccccc1	-22.8
O=C(CCCN1C(=O)c2cccc3cccc(c23)C1=O)N1CCN(c2ccc(F)cc2)CC1	-1.91
COc1ccc(-c2c(C(F)(F)F)oc3cc(OCC(=O)Nc4ccccc4C(F)(F)F)ccc3c2=O)cc1OC	4.91
COc1ccc(CCN=C(N)NS(=O)(=O)c2ccc(C)cc2)cc1OC	6.05
CCOc1cccc(=[NH+]C2CCCCC2)c2c(C)[nH]c(C)c12.[O-][Cl+3]([O-])([O-])[O-]	-70.3
O=C(NCC1CCCO1)c1cccc(Oc2c(Cl)cccc2[N+](=O)[O-])c1 (stereo not drawn)	-0.562
Cc1cccc(CN2CCN(Cc3ccc(-n4cccn4)cc3)CC2CCO)n1 (stereo not drawn)	-30.2
Cc1nc(-c2cccc(S(=O)(=O)N3CCOCC3)c2)cs1	-2.11
CCOC(=O)C1(Cc2cccc(OC)c2)CCN(C/C=C/c2ccc(OC)cc2)CC1	-72.3
Cc1ccc(N(CC(=O)NCc2ccc(F)cc2)S(=O)(=O)c2c(C)nn(C)c2C)cc1	-24.5
CCCN1C2CCCC1CC(NC(=O)c1ccc(C(C)(C)C)cc1)C2 (stereo not drawn)	-37.1
S=C(Nc1ccc2cn[nH]c2c1)Nc1ccccc1Cl	-4.68
